ALOX12 inhib: qHTS Assay for Inhibitors of 12-hLO (12-human lipoxygenase) | Polyunsaturated fatty acid lipoxygenase ALOX12 (Homo sapiens), P18054 | purified 12-hLO, xylenol orange hydroperoxide absorbance | Potency, µM (doses to about 57.1 µM), for inactives: top-dose activity change, negative = inhibition, hits mostly inhibitors | hit rate 0.12% among 150,000; further: nearly all actives have a fitted effect of over 55% in size
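Hydroperoxide output read as Fe(III)-xylenol orange absorbance, 573-to-405 nm ratio, after 30 min reaction with 40 uM arachidonic acid. Enzyme: 150 nM purified human 12hLO, 15 min compound preincubation; 25 mM Hepes pH 7.0, room temperature.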
p53ts 39C tox: qHTS Screen for Compounds that Selectively Target Cancer Cells with p53 Mutations: Cytotoxicity of p53ts Cells at the Nonpermissive Temperature | H1299-p53A138V viability at 39C, ATP luminescence, 24 h | Potency, µM (series often up to 46.1 µM), without a hit: at the top dose activity change, negative = cell killing, usual class: cytotoxic | hit rate 1.5% among 130,000; further: nearly all actives have a fitted effect of over 55% in size
p53ts 32C tox: qHTS Screen for Compounds that Selectively Target Cancer Cells with p53 Mutations: Cytotoxicity of p53ts Cells at the Permissive Temperature | H1299-p53A138V at 32C, ATP luminescence viability, 24 h | Potency, µM (doses to about 46.1 µM), for inactives: at the highest dose activity change, negative = cytotoxicity, most hits filed as cytotoxic | hit rate 0.93% among 130,000 | AID 924, 2007;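 further: 0% = DMSO and -100% = full killing by reference compound; nearly all actives have a fitted effect of over 55% in size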
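H1299-p53 A138V cells (temperature-sensitive p53) exposed 24 h to up to 46 uM compound at 32C, where p53 is wild-type in conformation. Viability read as ATP luminescence and normalised to DMSO and 100 uM tamoxifen. AC50 fitted with the Hill equation.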
HPGD inh: qHTS Assay for Inhibitors of HPGD (15-Hydroxyprostaglandin Dehydrogenase); 15-hydroxyprostaglandin dehydrogenase [NAD(+)] (Homo sapiens), P15428; purified HPGD, NADH fluorescence kinetic, PGE2 substrate; Potency, µM, inactives show at the highest dose activity change, negative = inhibition, usual class: inhibitors; hit rate 4.3% among 150,000; AID 894, 2007; active means well fitted inhibition curve with a large enough effect, not every such curve was filed as active; inconclusive means small, poorly fitted or top-dose-only effect, or another doubt; inactive means no such curve, though single readings can be large or run the other way
Target sequence (P15428 whole entry, looked up): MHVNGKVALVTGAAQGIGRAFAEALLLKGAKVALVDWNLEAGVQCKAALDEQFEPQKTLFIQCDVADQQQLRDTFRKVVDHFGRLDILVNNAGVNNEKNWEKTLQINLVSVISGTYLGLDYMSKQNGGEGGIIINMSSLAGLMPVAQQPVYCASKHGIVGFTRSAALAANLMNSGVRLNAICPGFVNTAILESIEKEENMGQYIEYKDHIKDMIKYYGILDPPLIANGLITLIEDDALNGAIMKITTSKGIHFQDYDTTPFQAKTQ
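20 nM HPGD preincubated 15 min at room temperature with compound in 50 mM Tris-HCl pH 8, 0.01% Tween 20. Started with 1 mM NAD+ and 30 uM prostaglandin E2; NADH fluorescence (360/450 nm) read 5 times over 30-s intervals, last minus first.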
* marks the source's active call; other numbers are inactive results; ? = inconclusive; nt = not tested or not shown; [ ] = dose if it differs, or a comment. Hits are enriched below; roughly 4.4% of the tested compounds scored in any of these assays. Unless noted, the call rests on the fitted dose curve; in most records, active means well fitted curve in the direction sought with a large enough effect; inconclusive means small, poorly fitted or top-dose-only effect, or another doubt; inactive means no such curve, though single readings can be large; an effect the other way counts as inactive or inconclusive. Unless noted, on the % scale 0 is the no-effect control and ±100 the full control effect; potency means the concentration at half of the fitted maximal effect.

SMILES | ALOX12 inhib | p53ts 39C tox | p53ts 32C tox | HPGD inh
CC(C)CN(CC(C)C)C(=O)Cc1coc2ccc3ccccc3c12 | -15.9% | nt | nt | ?
CC(=O)N1CCc2cc(CNS(=O)(=O)c3ccc(Br)s3)ccc21 | nt | -1.4% | 0.2% | nt
C=Cc1ccc(Cn2c(C(=O)O)c(CNCCc3ccccc3)c3ccc(C)cc32)cc1 | nt | ? | 38.4% | nt
O=[N+]([O-])c1ccc(/C=N/NS(=O)(=O)c2ccc(Cl)cc2)o1 | -4.5% | nt | nt | 28.2µM*
COc1cc(OC)c(-c2cc(C(=O)NCc3ccc(F)cc3)c3c(-c4ccccc4)[nH]nc3n2)cc1OC | nt | ? | 8.91µM* | nt
COc1ccc(Oc2ncc3ncc(=O)n(Cc4ccc(F)cc4)c3n2)cc1 | -12.1% | 1.1% | 11.7% | 31.6µM*
O=C(Cc1cc(=O)[nH][nH]1)N/N=C/c1cccc(Cl)c1Cl | -24.5% | nt | nt | nt
COc1ccc(-n2c(Cc3ccccc3)nnc2SCc2nc(-c3cccs3)no2)cc1 | nt | -10.2% | 10.0% | nt
COc1ccc(-n2nnnc2SCC(N)=O)cc1 | 2.8% | 8.8% | 2.3% | -0.9%
CC1(C)Cc2[nH]c(=S)c(C#N)cc2CO1 | ? | nt | nt | 25.1µM*
CCCCCCCCCCCCCCCCCC(=O)NC[C@@H](COP(=O)([O-])OCC[N+](C)(C)C)OCC | 23.1% | ? | ? | nt
NCCNc1ccc([N+](=O)[O-])c(Sc2nc3ccccc3[nH]2)c1 | -1.9% | nt | nt | -6.9%
O=c1c2cn[nH]c2[nH]c(=S)n1-c1cccc2ccccc12 | -1.7% | nt | nt | -18.4%
Cc1ccc(-n2c(SCC(=O)NCc3ccc(F)cc3)nc3c([nH]c4ccccc43)c2=O)cc1 | nt | 5.5% | -0.8% | nt
Cc1ccccc1-c1nc2sc3c(c2c(=O)n1N)CCCC3 | -5.4% | nt | nt | 25.1µM*
CCOC(=O)c1sc2ccccc2c1S(=O)(=O)Nc1ccc(OC)c(Cl)c1 | nt | -29.9% | 22.5% | nt
CCCC(=O)OCCNc1cc(Sc2nccn2C)c2nonc2c1[N+](=O)[O-] | -0.5% | nt | nt | 28.2µM*
O=C1c2[nH]nc(-c3ccc(Br)cc3)c2C(c2cccc(O)c2)N1c1ccc(Cl)cc1 (stereo not drawn) | nt | 15.8µM* | ? | nt
Cc1ccccc1CNS(=O)(=O)c1ccc2c(c1)OCCO2 | 1.2% | 0.3% | -6.1% | 25.1µM*
COc1cc(Cl)c(C)cc1NC(=O)CN1c2ccccc2S(=O)(=O)c2ccccc21 | nt | -3.1% | 19.7% | nt
S=c1[nH]nc(-c2ccco2)n1/N=C/c1ccc(Cl)c(Cl)c1 | -0.4% | nt | nt | nt
COc1ccc(-c2nnc(SC(C)C(=O)Nc3ccc4c(c3)OCCO4)o2)cc1 (stereo not drawn) | -0.6% | 12.6µM* | 15.8µM* | -13.0%
O=C(NCCc1cn2ccsc2n1)c1cccs1 | -4.0% | -9.7% | -9.1% | 25.1µM*
N#Cc1c(NC(=S)NC(=O)c2ccccc2)sc2c1CCCC2 | -2.0% | nt | nt | 25.1µM*
O=C(Nc1ccc(C(=O)N2CCCC2)cc1)c1ccc2c(c1)OCO2 | -1.1% | nt | nt | 6.31µM*
CCOC(=O)Oc1c(OC)cc(C(=O)O[C@H]2C[C@H]3CN4CCc5c([nH]c6cc(OC)ccc56)[C@@H]4C[C@H]3[C@@H](C(=O)OC)[C@@H]2OC)cc1OC | 0.6%[25.6 µM] | 3.5%[20.6 µM] | 5.1%[20.6 µM] | -13.1%
C/C(=N\NC(=O)c1ccccc1)c1cc2cc([N+](=O)[O-])ccc2oc1=O | -3.9% | 12.4% | nt | 25.1µM*
CC1CCN(S(=O)(=O)c2ccc(C(=O)Nc3nc4ccc(F)cc4s3)cc2)CC1 | nt | 20.2% | 41.0% | nt
CCc1ccc(S(=O)(=O)Nc2ccc(O)c(C(=O)O)c2)cc1 | -7.4% | 9.9% | 3.5% | -9.4%
S=c1[nH]c2cc(Cl)ccc2s1 | -2.0% | nt | nt | 28.2µM*

Screening results as filed in PubChem BioAssay.
